An excerpt weighted towards active compounds, which were near 5.2% of everything screened.
Vif inh = blocks HIV Vif function | HEK293T cells, Vif self-association by quenched fluorescence, imaging, 24 h | inhibition, % at 7.49 µM | 340,000 compounds, 0.35% hits | AID 602346; in the data active = inhibition above about 50%, passing the limit was not always enough; inconclusive = no clear call, values can overlap the other calls; inactive = below about 31%
NadD inh = inhibitors of Staphylococcus aureus NadD; 360,000 compounds, 0.78% hits; AID 602399; inhibition, % at 20 µM; purified NadD enzyme, colorimetric absorbance read-out; in the data active = inhibition above about 26%
SMARCA2 act = increases SMARCA2 function in MMTV reporter cells | MG213 cells, MMTV-luciferase reporter, dexamethasone, overnight | activation, % at 9.1 µM | 370,000 compounds, 1% hits | AID 652017; in the data active = activation above about 7.8%;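 note: 0% = vehicle wells and 100% = reference activator wells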
esBAF inh = blocks esBAF chromatin remodeling in mouse ES cells. 350,000 compounds, 2% hits. reporter increase, % at 12.5 µM. Bmi1-luciferase knock-in reporter, 24 h; 100% = twice the neutral-well signal. AID 602393; in the data active = activation above about 40%; inconclusive = no clear call, values can overlap the other calls;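 note: 0% = median of the plate's neutral control wells and 100% = double that signal; a rise in the Bmi1 reporter signal indicates esBAF inhibition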
NR3A LBD binder = modulators (binders) of human NR3A ligand-binding domain; 340,000 compounds, 2.5% hits; AID 1259313; NR3A LBD differential scanning fluorimetry, Tm shift; 0% = protein alone, 100% = glycine-bound protein; Tm shift relative to glycine control, % at 25 µM;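 active = melting temperature shift of at least 10% of the positive control shift, at one fixed dose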
SKN-1 inh = blocks SKN-1 activity in C. elegans; 360,000 compounds, 0.49% hits; C. elegans VP596 Pgst-4::GFP/RFP ratio, acrylamide-induced, 24 h; inhibition, % at 21.8 µM; AID 624304;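 active = interference check ratio from 0.5 to 1.5 plus GFP to RFP signal ratio inhibition reaching or exceeding a fixed threshold, cut at about 30% in these data, passing the limit was not always enough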
* hit, by the source's call; u = inconclusive; x = not tested or not shown.

SMILES	Vif inh	NadD inh	SMARCA2 act	esBAF inh	NR3A LBD binder	SKN-1 inh
Cc1ccc(S(=O)(=O)Nc2cccc3c2O[C@H](CN(C)C(=O)Nc2ccc4c(c2)OCO4)[C@H](C)CN([C@H](C)CO)C3=O)cc1	x	x	x	72.2*	x	x
O=S(=O)(c1ccc2ccccc2c1)N1CCN(C(=S)Nc2ccc(F)c(Cl)c2)CC1	-3.3	14.0	3.1	x	19.2*	-0.4
Oc1oc(-c2cccc3ccccc23)nc1/C=N/c1nccs1	4.0	17.6	-2.3	8.0	10.8*	1.6
Cc1noc(C)c1COC(=O)CCc1nc2ccccc2c(=O)[nH]1	21.7	-1.8	-5.6	-6.1	21.5*	34.2
COc1cc(/C=c2\sc3n(c2=O)CCCN=3)ccc1O	x	8.2	4.0	15.3	-2.8	24.2
CCCCCC(=O)c1c(C)[nH]c(C(=O)OCC)c1C	-3.9	-4.1	3.7	x	-0.8	13.4
CCCOc1ccc(/C=N/NC(=S)Nc2ccccc2[N+](=O)[O-])c(O)c1	x	x	-6.2	x	11.6*	x
O=C(C[C@H]1CC[C@@H]2[C@H](COC[C@@H](O)CN2C(=O)c2cccnc2)O1)NCc1ccc(-c2ccccc2)cc1	x	x	x	-3.3	x	x
COC(=O)[C@H](C)NC(=O)Nc1cccc(C(F)(F)F)c1	1.6	8.3	-3.1	-5.1	-0.2	10.1
Cc1ccc(CN2C(=O)N/C(=C\c3ccc(-c4ccc(C(=O)O)cc4C)o3)C2=O)cc1	6.4	16.3	-2.5	8.6	0.0	-5.5
O=C(C[C@H]1C[C@H]2c3cc(NC(=O)Nc4ccccc4F)ccc3O[C@H]2[C@H](CO)O1)NCc1cc(F)ccc1F	x	x	x	-1.0	x	x
C[C@H]1CN([C@@H](C)CO)C(=O)Cc2cc(NS(C)(=O)=O)ccc2O[C@H]1CN(C)C(=O)Nc1cccc2ccccc12	x	x	x	5.3	x	x
Cc1ccc(-c2cnc3c(c2)C(=O)N([C@@H](C)CO)C[C@H](C)[C@@H](CN(C)Cc2ccccc2C(=O)O)O3)cc1	x	x	x	1.8	x	x
C[C@@H]1CN([C@H](C)CO)C(=O)c2cc(N(C)C)ccc2O[C@@H](C)CCCCO[C@@H]1CN(C)C(=O)c1ccccc1	x	x	x	8.9	x	x
Cn1nc(-c2ccccc2)cc1NC(=O)c1ccccc1	-1.1	0.3	3.2	10.6	-0.7	-0.7
CN(CC(=O)Nc1ccccc1Cl)C(=O)c1cc2c(s1)CCCCC2	-13.1	-9.3	-1.8	2.1	-2.5	7.7
Cc1cnc(C(=O)Nc2ccccc2-c2ccc(C)o2)cn1	x	-1.3	-2.2	-7.3	0.3	36.5*
C[C@H](CO)N1C[C@H](C)[C@@H](CN(C)C(=O)Nc2ccc3c(c2)OCO3)Oc2c(NC(=O)Nc3ccc(C(F)(F)F)cc3)cccc2C1=O	-19.4	-14.8	-2.1	11.5	21.2*	7.7
CCCC#Cc1ccc([C@H]2[C@@H](CO)N3CCCCN(S(=O)(=O)c4ccccc4F)C[C@H]23)cc1	x	x	x	0.5	x	x
O=C(C#Cc1ccccc1)Nc1cccc(F)c1	-1.4	-9.8	-0.7	-76.6	8.2	15.4
COc1cccc(NC(=O)CN(C)C(=O)CNC(=O)c2ccc(C)s2)c1	1.3	-3.5	-0.7	-1.7	-2.2	2.3
COc1ccc(-c2csc(NC(=S)NC(=O)c3ccccc3)n2)cc1Br	10.7	10.6	-5.0	-0.4	39.8*	5.3
Cc1ccc(NC(=O)Cn2nnc(C(=O)NCc3ccccc3)c2N)cc1C	5.5	-2.3	2.5	-11.0	25.6*	-3.2
COc1ccc2nc(NC(=O)CSc3nnc4n3C(C)(C)Cc3ccccc3-4)sc2c1	-3.3	12.2	-0.2	12.6	10.1*	10.6
C[C@H]1CN([C@@H](C)CO)C(=O)Cc2cc(NC(=O)CCCCCC(=O)Nc3ccccc3N)ccc2O[C@H]1CN(C)C(=O)Nc1ccc(C(F)(F)F)cc1	x	x	x	-0.9	x	x
SMILES	Vif inh	NadD inh	SMARCA2 act	esBAF inh	NR3A LBD binder	SKN-1 inh
Cc1nc(C)c(NC(=O)N2CCc3ccccc32)cc1NC(=O)N1CCc2ccccc21	-6.9	9.1	1.0	24.2	-5.6	14.2
COc1ccc(C2C(C(C)=O)=C(C)N=c3s/c(=C\c4cc(C)n(C)c4C)c(=O)n32)c(OC)c1 (centres undefined)	x	14.6	-1.3	10.1	1.9	39.4*
O=C(Nc1cccc(Cl)c1)c1cnc[nH]1	-9.9	0.8	3.7	58.1*	-0.5	30.0
COC(=O)c1ccc(NC(=O)c2ccc(NS(=O)(=O)c3cccc4cccnc34)cc2)cc1	4.0	6.1	x	-2.5	3.0	14.0
COc1ccc([N+](=O)[O-])cc1NC1C2CC3CC(C2)CC1C3 (centres undefined)	2.9	6.4	0.8	-3.0	0.3	13.4
C[C@@H]1CN([C@H](C)CO)C(=O)c2cc(C#CC(C)(C)O)cnc2O[C@@H]1CN(C)C(=O)C1CCOCC1	x	x	x	2.6	x	x
CSc1ncccc1C(=O)Nc1ccc2nc(C)sc2c1	-0.6	1.8	-1.9	x	-6.9	9.9
CCC(CC)c1nnc(NC(=O)c2ccc3ccccc3n2)s1	x	2.5	2.9	53.0*	2.4	6.9
COc1cccc(-c2ccc3c(c2)[C@@H]2[C@@H](CCN2C(=O)C2CCOCC2)[C@H](CO)N3)c1	x	x	x	3.1	x	x
Cc1ccc(S(=O)(=O)Nc2cccc3c2O[C@@H](CN(C)Cc2ccncc2)[C@H](C)CN([C@@H](C)CO)C3=O)cc1	x	x	x	4.5	x	x
Cc1ccc(Cn2c(C(CO)Nc3nc(-c4ccc(F)cc4)cs3)nc3ccccc32)cc1 (centres undefined)	-1.2	21.8	2.4	2.4	18.7*	14.4
Cc1cc(C)cc(OCC(=O)Nc2ccc(N3CCCC3)cc2)c1	-1.5	56.5*	x	-5.0	5.0	2.3
C/C(=N\NC(=O)c1cccs1)c1ccc2ccccc2c1	15.0	-0.4	2.9	52.3*	0.9	7.4
c1ccc(-c2csc3ncnc(N4CCc5ccccc5C4)c23)cc1	-5.3	5.2	-2.0	1.3	12.7*	6.7
C[C@@H]1CN([C@H](C)CO)C(=O)c2cccc(NS(=O)(=O)c3ccc(F)cc3)c2O[C@H]1CN(C)S(=O)(=O)c1cn(C)cn1	x	x	x	-3.1	x	x
C[N+](C)(C)CCN1C(=O)CSC1=O	54.8*	-0.6	0.4	x	-0.2	-9.7
Nc1ccc(C(=O)N/N=C/c2cccc(Oc3ccccc3)c2)cc1	-2.2	-2.1	-0.1	13.7	10.3*	4.1
O=C(Nc1cccc(-c2nn[nH]n2)c1)c1cccs1	-3.0	3.5	0.3	2.3	-19.3	11.1
Cc1ccc2oc(-c3ccccc3)nc2c1	-0.3	-7.2	5.0	x	8.1	26.4
O=S(=O)(Nc1nc2ccccc2nc1N1CCN(c2ccccc2)CC1)c1ccc(F)cc1	-3.5	14.0	-1.8	x	23.8*	6.2
Oc1ccccc1/C=N/Nc1nccnc1Cl	-0.6	-1.9	0.8	-28.6	-15.3	5.8
C[C@H](NC(=O)C[C@H]1C[C@@H]2c3cc(NC(=O)NC4CCCC4)ccc3O[C@@H]2[C@@H](CO)O1)c1ccccc1	x	x	x	7.2	x	x
